Screening data deposited in PubChem by National Center for Advancing Translational Sciences (NCATS).
A selection: hits, their analogues and other compounds. The true share with any hit is near 12%.
MARV entry inh – blocks Marburg virus binding to or entry into cells. Marburg virus pseudotyped entry inhibition, cell reporter. 300,000 compounds, 1.8% hits. AID 540276. Potency, µM (series often up to 37.8 µM), without a hit: top-dose activity change, negative = inhibition, actives largely listed as inhibitors; calls by dose curve; tested in HEK293 cells; also: potency is read from the fitted curve at half-maximal effect; % is scaled to controls: 0 for no effect and ±100 for the full control effect
Cycloheximide cs – counter-screen for Shiga toxin inhibitors: cycloheximide protein synthesis inhibition. 300,000 compounds, 12% hits. AID 2314. cell reporter, cycloheximide protein synthesis inhibition counterscreen. max response, %; in the data active = max response mostly above about 13%, no sharp cut-off; inactive = mostly below about 14%; also: read at 38.3 µM for the half of the compounds with a filed dose; 0% is about no effect
Lassa entry inh – inhibitors of Lassa virus binding or cell entry; Lassa virus pseudotype entry inhibition, cell reporter; Potency, µM (doses to about 37.9 µM), for the others: at the top dose activity change, negative = inhibition, actives largely listed as inhibitors; 300,000 compounds, 1.2% hits; calls by dose curve; tested in HEK293 cells; also: potency is read from the fitted curve at half-maximal effect; % is scaled to controls: 0 for no effect and ±100 for the full control effect; nearly all actives have a fitted effect of over 50% in size
Shiga inhibitor – Shiga toxin inhibition; Vero cells, Shiga toxin protein synthesis inhibition reporter; inhibition, % at 38.7 µM; 290,000 compounds, 9.2% hits; in the data active = inhibition mostly above about 28%, no sharp cut-off; inactive = mostly below about 43%; also: 0% is about no effect
Starred values were filed as active, the others as inactive; ? = inconclusive; nt = no result given; [ ] = remark or other dose.

SMILES	MARV entry inh	Cycloheximide cs	Lassa entry inh	Shiga inhibitor
Cc1ccc(NC(=O)CC2SCCNC2=O)cc1[N+](=O)[O-] (stereo not drawn)	9%	16*	2%	12
Clc1ccc(-c2csc(=Nc3ccccc3)n2Cc2ccc3c(c2)OCO3)cc1	?	nt	23%[46.1 µM]	nt
Cc1ccc2nc(NC(=O)[C@H](C)N3C(=O)C4CC=CCC4C3=O)sc2c1 (stereo partly drawn)	6%[46.1 µM]	33*	-20%	37*
O=C(CSc1nnc(NC(=O)c2ccco2)s1)Nc1cccc(F)c1	-11%	32*	?	78*
Cc1nn(-c2ccccc2)c(Cl)c1/C=N/Nc1nc2ccccc2[nH]1	0%	39*	nt	146*
Cn1ccnc1C(=O)c1ccc(S(=O)(=O)N2CCCC2)cc1	-8%[46.1 µM]	14*	6%	28
O=C(Nc1ccc2nc(SCc3ccccc3)sc2c1)c1ccccc1F	-19%[46.1 µM]	nt	-4%[46.1 µM]	nt
COc1ccc(Cn2c(SCC(=O)NCc3ccco3)nc3ccsc3c2=O)cc1	?	17*	-4%	-40
COc1ccc(NC(=O)CN2CCC(NC(=O)C3CCCCC3)CC2)c([N+](=O)[O-])c1	nt	-2	nt	-34
CC1CCCC(C)N1C(=O)C1CC(c2ccc(F)cc2)=NO1 (stereo not drawn)	1%	20*	1%	48*
N#CCC(=O)N/N=C/c1ccccc1Cl	-1%[46.1 µM]	4	nt	25
C=CCCC(=O)N1CCCC(C(=O)c2cccc(OC)c2)C1 (stereo not drawn)	nt	21*	nt	12
COCCNc1oc(-c2ccc(C)cc2)nc1C#N	-1%	23*	?	66
CC(=O)c1ccc(NC(=O)CCc2c(C)nn(-c3ccc(N4CCOCC4)nn3)c2C)cc1	nt	44*	-2%[46.1 µM]	40*
C=CCOc1ccc(C(c2c(C(=O)O)[nH]c3ccccc23)c2c(C(=O)O)[nH]c3ccccc23)cc1	8%	1	3%	-1
O=C(Nc1ccc2c(c1)CCC2)Nc1ccc(F)cc1F	nt	67*	nt	74*
Cc1cccc(N=C2NN=C(c3ccccc3F)CS2)c1C	?	34*	-1%[46.1 µM]	51*
c1ccc(-c2cn(CC3CCCCC3)nn2)cc1	nt	37*	nt	45*
O=C(CN1CCN(Cc2ccc(F)cc2Cl)C1=O)NCCc1ccccc1	nt	14*	nt	16
CC(C)(C)CC(=O)NCCc1csc(-c2ccccc2)n1	nt	22*	nt	34*
COc1ccccc1CNc1ncc(-c2ccc(F)cc2)n1C	nt	7.6*	nt	19
O=C(Nc1ccc(CN2CCS(=O)(=O)CC2)cc1)c1ccc(F)cc1	nt	5	nt	12
CCC(CC)NC(=O)c1ccc2c(c1)OCCO2	-5%	10	22%	-7
CC(C)n1nnnc1-c1cccc(Cl)c1	0%	9	20%[14.3 µM]	8
CCc1nnc(NC(=O)CSc2ncc(-c3ccccc3)[nH]2)s1	9%	38*	0%	20
SMILES	MARV entry inh	Cycloheximide cs	Lassa entry inh	Shiga inhibitor
O=C(CP(=O)(c1ccccc1)c1ccccc1)N/N=C/c1cc(Br)cc(Br)c1O	?	-8	2.8µM*	-7
C=CCOc1ccc(/C(O)=C2\C(=O)C(=O)N(CCCOC)C2c2ccc(O)c(OC)c2)cc1 (stereo not drawn)	1%	-3	-1%	-7
Cc1csc(=O)n1CC(=O)OCC(=O)Nc1ccc(F)c(F)c1	5%[46.1 µM]	nt	2%	nt
CS(=O)(=O)c1ccc2nc(NC(=O)c3cccc([N+](=O)[O-])c3)sc2c1	nt	31*	nt	75*
O=C(CCSc1ccccc1)NCC1CCCO1 (stereo not drawn)	5%	29*	4%	63*
COc1ccc(CCN(C)C2CCCN(C(=O)CCSC)C2)cc1OC (stereo not drawn)	nt	-2	nt	-1
CC(C=NNC(=O)C(=O)NN=CC(C)=Cc1ccccc1)=Cc1ccccc1	-9%[46.1 µM]	nt	0%[46.1 µM]	nt
NC(=O)C1CC(=O)N(c2ccc(OCc3ccccc3Cl)cc2)C1 (stereo not drawn)	18%	23*	17%	25*
CCOC(=O)N1CCN(C(=O)COC(=O)C2CCN(S(=O)(=O)c3c(C)c(C)cc(C)c3C)CC2)CC1	-10%	nt	14%[46.1 µM]	nt
COc1cccc(C(=O)Nc2ncc3c(n2)CC(C)CC3=O)c1 (stereo not drawn)	4%	40*	8%	71*
COc1ccccc1N/N=C(\C#N)C(=N)N1CCOCC1	10%[46.1 µM]	6	nt	14
O=Cc1c(-c2ccc(F)cc2)nc2ccccn12	10%[46.1 µM]	26	12%	32
CCOc1ccccc1CNC(=O)c1nc(-c2ccc(Cl)cc2)n2c1CCCCC2	nt	nt	-14%[46.1 µM]	nt
COC(=O)C1C[C@@]23C(=NN=C(SC)C2N(C)c2ccc(OC)cc23)N1C(C)=O (stereo partly drawn)	-33%[14.2 µM]	nt	?	nt
COc1cc2c(cc1OC)C(c1ccc(-c3ccccc3Cl)o1)=NCC2	21µM*	12	?	26
CCCCOC(=O)c1ccc(S(N)(=O)=O)o1	?	11*	?	-14
